Laboratory results reported in publication PMC7862700, “An all-to-all approach to the identification of sequence-specific readers for epigenetic DNA modifications on cytosine”.

How the values were obtained:
Assay in all cases: DAPPL (digital affinity profiling via proximity ligation, sequencing); 10 mM Tris-HCl pH 7.5, 50 mM NaCl, 1 mM DTT, 4% glycerol, room temperature, 30 min; GST-TFs on glutathione beads, 16-mer random dsDNA library, 0.1% formaldehyde crosslink after washing; high values mean tight binding
FEV = target: T1, FEV (Homo sapiens, UniProt Q99581 1-238); details: protein: recombinant; tags: N-terminal GST; dsDNA, one strand shown
T1 sequence: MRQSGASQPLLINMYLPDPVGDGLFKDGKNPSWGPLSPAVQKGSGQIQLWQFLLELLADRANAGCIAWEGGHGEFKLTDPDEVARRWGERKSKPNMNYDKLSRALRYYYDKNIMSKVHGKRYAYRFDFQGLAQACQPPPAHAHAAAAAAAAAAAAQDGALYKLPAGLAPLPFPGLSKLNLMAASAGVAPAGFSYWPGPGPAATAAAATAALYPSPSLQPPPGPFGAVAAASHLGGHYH
In short: (§1)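 Human transcription factors were made in yeast as GST fusions, captured on glutathione beads and barcoded with DNA. With a tag-only sample included, the pool was incubated with 200 nmole of a random double-stranded 16-mer DNA library in Tris/NaCl/DTT/glycerol buffer at room temperature for 30 min, then crosslinked with 0.1% formaldehyde after washing, ligated by proximity, amplified and sequenced. For binding signal, each hexamer's read frequency for a factor is divided by its frequency for the tag-only sample.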

ETV5 = ETV5 (Homo sapiens, UniProt P41161 1-510); details: protein: recombinant; tags: N-terminal GST; dsDNA, one strand shown
Chain of ETV5 (P41161 whole entry): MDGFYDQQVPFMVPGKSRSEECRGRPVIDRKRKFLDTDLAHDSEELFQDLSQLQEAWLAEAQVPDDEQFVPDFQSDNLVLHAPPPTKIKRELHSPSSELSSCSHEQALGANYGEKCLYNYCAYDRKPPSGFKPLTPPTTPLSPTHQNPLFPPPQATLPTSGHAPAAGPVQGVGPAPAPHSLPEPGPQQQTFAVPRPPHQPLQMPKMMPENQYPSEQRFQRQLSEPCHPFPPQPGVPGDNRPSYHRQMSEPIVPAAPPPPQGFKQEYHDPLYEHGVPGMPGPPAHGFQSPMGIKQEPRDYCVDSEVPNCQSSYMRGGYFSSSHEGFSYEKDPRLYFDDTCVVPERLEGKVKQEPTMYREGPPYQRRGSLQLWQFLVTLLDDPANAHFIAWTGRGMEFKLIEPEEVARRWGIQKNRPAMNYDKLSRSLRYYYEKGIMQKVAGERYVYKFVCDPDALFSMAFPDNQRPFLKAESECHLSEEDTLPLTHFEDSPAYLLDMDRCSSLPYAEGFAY
In short: as §1

HSF1 = HSF1 (Homo sapiens, UniProt Q00613 1-529); details: protein: recombinant; tags: N-terminal GST; chain copies: 3; dsDNA, one strand shown
Chain of HSF1 (Q00613 whole entry): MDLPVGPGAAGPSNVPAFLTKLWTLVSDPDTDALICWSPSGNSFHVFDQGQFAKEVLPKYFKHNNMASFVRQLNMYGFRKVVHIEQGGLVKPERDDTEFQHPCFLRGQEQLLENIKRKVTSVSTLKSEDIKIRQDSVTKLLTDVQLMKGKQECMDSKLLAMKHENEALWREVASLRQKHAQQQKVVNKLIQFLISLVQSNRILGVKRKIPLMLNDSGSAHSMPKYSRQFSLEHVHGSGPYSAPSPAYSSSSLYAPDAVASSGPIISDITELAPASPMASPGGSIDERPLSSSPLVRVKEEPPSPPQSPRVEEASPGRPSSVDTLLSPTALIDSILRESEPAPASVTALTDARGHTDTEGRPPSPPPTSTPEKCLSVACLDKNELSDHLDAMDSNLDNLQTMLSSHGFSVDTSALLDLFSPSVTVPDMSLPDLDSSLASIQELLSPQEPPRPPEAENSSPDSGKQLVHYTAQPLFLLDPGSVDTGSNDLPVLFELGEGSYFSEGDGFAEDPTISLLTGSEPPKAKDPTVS
In short: as §1

SPIC = target: T2, SPIC (Homo sapiens, UniProt Q8N5J4 1-248); details: protein: recombinant; tags: N-terminal GST; dsDNA, one strand shown
T2 sequence: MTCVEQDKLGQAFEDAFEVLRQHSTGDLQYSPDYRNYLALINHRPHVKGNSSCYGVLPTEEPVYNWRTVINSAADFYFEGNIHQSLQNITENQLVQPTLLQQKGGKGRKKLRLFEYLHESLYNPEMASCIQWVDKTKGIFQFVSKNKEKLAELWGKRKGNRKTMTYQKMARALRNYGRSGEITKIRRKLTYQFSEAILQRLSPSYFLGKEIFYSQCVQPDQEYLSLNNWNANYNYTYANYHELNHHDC
In short: as §1

ELF4 = ELF4 (Homo sapiens, UniProt Q99607 1-663); details: protein: recombinant; tags: N-terminal GST; dsDNA, one strand shown
Chain of ELF4 (Q99607 whole entry): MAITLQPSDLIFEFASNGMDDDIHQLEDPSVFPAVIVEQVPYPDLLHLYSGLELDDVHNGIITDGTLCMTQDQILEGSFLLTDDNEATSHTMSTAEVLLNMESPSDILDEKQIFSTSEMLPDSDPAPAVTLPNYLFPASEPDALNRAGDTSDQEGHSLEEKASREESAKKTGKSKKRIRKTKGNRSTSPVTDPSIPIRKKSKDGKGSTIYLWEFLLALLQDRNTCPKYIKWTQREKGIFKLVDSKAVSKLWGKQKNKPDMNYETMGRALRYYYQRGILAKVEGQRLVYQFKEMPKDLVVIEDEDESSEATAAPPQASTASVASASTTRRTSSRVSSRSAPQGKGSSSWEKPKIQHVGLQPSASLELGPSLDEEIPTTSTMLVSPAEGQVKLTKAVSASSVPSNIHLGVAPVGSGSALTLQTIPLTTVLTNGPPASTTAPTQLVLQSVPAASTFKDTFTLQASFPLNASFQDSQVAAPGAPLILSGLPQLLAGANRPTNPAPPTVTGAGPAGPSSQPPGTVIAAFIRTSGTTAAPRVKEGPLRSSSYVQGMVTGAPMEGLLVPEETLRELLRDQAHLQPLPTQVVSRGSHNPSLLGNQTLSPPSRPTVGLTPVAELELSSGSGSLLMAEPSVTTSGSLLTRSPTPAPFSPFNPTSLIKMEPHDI
In short: as §1

ELK4 = target: T3, ELK4 (Homo sapiens, UniProt P28324-2 1-405); details: protein: recombinant; tags: N-terminal GST; dsDNA, one strand shown
T3 sequence: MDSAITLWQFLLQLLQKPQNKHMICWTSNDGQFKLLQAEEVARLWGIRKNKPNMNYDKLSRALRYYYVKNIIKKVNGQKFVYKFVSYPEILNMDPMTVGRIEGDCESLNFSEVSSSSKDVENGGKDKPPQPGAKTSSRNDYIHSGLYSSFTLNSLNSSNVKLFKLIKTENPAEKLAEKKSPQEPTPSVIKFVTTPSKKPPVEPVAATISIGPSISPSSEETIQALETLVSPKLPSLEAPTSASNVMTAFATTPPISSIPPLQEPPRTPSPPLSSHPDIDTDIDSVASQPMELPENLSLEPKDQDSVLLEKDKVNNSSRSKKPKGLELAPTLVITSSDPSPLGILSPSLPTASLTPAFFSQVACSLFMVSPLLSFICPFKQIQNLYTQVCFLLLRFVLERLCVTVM
In short: as §1

ETV2 = target: T4, ETV2 (Homo sapiens, UniProt O00321 1-342); details: protein: recombinant; tags: N-terminal GST; dsDNA, one strand shown
T4 sequence: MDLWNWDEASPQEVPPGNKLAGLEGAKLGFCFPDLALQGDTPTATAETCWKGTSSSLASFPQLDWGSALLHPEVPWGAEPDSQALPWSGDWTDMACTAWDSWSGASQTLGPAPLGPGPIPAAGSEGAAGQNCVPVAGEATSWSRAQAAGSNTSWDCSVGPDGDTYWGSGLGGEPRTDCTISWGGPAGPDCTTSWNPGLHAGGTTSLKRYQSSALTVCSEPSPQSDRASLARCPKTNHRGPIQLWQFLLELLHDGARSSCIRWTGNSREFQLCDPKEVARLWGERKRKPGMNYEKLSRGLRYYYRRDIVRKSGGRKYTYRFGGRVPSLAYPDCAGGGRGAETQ
In short: as §1

ELF3 = target: T5, ELF3 (Homo sapiens, UniProt P78545 1-371); details: protein: recombinant; tags: N-terminal GST; dsDNA, one strand shown
T5 sequence: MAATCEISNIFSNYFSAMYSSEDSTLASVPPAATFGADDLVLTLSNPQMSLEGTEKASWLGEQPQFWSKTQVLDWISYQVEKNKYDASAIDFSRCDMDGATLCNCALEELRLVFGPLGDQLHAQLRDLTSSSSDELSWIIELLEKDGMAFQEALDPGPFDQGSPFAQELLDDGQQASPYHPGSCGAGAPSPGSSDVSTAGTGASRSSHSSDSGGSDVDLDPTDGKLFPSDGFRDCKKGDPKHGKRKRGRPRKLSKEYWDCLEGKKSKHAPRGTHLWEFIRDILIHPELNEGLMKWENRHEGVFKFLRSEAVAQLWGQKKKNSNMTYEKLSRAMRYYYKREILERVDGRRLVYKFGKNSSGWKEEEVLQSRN
In short: as §1

CRX = CRX (Homo sapiens, UniProt O43186 1-299); details: protein: recombinant; tags: N-terminal GST; dsDNA, one strand shown
Chain of CRX (O43186 whole entry): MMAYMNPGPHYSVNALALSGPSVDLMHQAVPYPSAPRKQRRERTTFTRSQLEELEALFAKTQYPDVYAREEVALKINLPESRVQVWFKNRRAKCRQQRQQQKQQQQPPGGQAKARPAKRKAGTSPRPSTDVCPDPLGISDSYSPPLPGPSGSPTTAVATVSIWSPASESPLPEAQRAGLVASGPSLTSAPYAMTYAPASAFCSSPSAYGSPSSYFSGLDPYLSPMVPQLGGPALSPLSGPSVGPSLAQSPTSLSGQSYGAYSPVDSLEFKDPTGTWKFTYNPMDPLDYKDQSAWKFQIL
In short: as §1

ETV1 = ETV1 (Homo sapiens, UniProt P50549 1-477); details: protein: recombinant; tags: N-terminal GST; dsDNA, one strand shown
Chain of ETV1 (P50549 whole entry): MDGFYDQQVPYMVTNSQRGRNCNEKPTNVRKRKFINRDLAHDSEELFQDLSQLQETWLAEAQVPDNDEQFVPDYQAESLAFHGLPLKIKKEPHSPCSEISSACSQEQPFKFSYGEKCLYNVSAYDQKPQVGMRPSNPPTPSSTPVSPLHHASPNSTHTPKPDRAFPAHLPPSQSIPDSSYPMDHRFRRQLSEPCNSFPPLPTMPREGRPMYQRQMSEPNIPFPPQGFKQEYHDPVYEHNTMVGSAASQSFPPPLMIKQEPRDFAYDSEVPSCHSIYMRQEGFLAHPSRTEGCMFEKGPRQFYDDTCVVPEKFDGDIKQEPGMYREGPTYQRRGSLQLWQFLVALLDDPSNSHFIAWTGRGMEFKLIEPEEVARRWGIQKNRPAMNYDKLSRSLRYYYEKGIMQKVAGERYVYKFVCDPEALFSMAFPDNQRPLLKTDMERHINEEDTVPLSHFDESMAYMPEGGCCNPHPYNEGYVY
In short: as §1

ERF = target: T6, ERF (Homo sapiens, UniProt P50548 1-548); details: protein: recombinant; tags: N-terminal GST; dsDNA, one strand shown
T6 sequence: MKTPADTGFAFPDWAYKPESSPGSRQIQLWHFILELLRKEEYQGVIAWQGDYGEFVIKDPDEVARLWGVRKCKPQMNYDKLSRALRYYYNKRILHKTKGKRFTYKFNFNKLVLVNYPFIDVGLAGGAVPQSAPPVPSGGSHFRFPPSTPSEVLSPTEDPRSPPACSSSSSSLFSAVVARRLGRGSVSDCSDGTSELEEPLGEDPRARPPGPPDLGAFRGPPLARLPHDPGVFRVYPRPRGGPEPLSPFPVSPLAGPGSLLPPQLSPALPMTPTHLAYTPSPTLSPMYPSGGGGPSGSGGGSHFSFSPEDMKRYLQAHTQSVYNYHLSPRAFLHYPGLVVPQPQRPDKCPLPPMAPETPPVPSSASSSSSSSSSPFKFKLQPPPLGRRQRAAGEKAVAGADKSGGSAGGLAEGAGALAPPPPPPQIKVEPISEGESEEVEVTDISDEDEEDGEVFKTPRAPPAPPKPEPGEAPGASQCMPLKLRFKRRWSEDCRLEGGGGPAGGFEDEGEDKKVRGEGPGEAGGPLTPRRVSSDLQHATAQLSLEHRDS
In short: as §1

ETV3L = target: T7, ETV3L (Homo sapiens, UniProt Q6ZN32 1-361); details: protein: recombinant; tags: N-terminal GST; dsDNA, one strand shown
T7 sequence: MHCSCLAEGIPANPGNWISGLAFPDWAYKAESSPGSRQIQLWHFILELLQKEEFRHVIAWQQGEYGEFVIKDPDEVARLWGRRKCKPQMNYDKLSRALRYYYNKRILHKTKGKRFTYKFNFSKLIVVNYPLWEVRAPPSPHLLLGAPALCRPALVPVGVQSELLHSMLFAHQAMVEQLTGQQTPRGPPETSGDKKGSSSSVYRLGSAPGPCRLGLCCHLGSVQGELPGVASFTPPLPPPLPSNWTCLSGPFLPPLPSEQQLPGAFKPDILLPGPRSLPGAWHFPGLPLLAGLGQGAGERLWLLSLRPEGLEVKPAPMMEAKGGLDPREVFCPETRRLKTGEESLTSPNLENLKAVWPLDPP
In short: as §1

ETS2 = target: T8, ETS2 (Homo sapiens, UniProt P15036 1-469); details: protein: recombinant; tags: N-terminal GST; dsDNA, one strand shown
T8 sequence: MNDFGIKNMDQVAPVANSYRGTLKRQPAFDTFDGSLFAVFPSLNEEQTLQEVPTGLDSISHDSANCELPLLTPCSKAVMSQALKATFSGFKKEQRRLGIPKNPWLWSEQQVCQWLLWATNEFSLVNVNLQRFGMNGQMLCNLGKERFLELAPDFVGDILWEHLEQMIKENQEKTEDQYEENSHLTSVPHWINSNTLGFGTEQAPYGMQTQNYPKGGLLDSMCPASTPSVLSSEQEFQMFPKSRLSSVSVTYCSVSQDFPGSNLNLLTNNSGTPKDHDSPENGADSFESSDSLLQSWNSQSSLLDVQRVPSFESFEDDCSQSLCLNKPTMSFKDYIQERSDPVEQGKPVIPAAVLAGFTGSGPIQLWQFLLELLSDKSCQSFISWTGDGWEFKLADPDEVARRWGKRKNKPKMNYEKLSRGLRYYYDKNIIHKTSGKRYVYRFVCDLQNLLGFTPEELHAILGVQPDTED
In short: as §1

SPDEF = target: T9, SPDEF (Homo sapiens, UniProt O95238 1-335); details: protein: recombinant; tags: N-terminal GST; dsDNA, one strand shown
T9 sequence: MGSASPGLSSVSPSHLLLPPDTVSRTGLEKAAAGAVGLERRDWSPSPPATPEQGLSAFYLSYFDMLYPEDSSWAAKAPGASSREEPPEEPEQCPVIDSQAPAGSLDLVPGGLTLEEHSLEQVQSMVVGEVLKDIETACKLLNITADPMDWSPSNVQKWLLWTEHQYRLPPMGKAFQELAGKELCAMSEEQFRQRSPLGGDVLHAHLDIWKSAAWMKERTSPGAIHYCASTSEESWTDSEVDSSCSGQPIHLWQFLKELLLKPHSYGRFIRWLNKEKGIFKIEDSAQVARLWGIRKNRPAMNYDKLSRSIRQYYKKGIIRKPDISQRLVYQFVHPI
In short: as §1

ETV7 = target: T10, ETV7 (Homo sapiens, UniProt Q9Y603 1-341); details: protein: recombinant; tags: N-terminal GST; dsDNA, one strand shown
T10 sequence: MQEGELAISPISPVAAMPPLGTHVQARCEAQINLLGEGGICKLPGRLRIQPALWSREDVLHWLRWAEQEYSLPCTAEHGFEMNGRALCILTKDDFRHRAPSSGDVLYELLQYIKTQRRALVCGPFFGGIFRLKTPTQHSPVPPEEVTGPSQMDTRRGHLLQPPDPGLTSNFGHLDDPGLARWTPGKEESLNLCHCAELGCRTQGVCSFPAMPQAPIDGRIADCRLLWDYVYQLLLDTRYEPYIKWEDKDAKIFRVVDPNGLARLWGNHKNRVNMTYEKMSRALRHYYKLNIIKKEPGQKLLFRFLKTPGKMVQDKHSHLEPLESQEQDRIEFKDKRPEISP
In short: as §1

ELF5 = target: T11, ELF5 (Homo sapiens, UniProt Q9UKW6-2 1-255); details: protein: recombinant; tags: N-terminal GST; dsDNA, one strand shown
T11 sequence: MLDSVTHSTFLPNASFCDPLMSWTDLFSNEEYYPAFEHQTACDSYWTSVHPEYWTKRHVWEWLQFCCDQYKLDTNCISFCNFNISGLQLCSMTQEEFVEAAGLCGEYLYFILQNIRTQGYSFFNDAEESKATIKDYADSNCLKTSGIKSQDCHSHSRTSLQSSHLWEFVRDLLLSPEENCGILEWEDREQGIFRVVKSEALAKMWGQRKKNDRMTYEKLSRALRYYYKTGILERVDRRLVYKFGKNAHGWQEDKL
In short: as §1

ETV3 = target: T12, ETV3 (Homo sapiens, UniProt P41162-2 1-143); details: protein: recombinant; tags: N-terminal GST; dsDNA, one strand shown
T12 sequence: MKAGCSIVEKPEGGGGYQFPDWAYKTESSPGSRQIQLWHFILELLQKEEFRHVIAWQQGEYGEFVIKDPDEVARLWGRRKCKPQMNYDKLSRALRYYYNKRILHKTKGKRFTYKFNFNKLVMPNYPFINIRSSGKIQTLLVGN
In short: as §1

ETV6 = ETV6 (Homo sapiens, UniProt P41212 1-452); details: protein: recombinant; tags: N-terminal GST; dsDNA, one strand shown
Chain of ETV6 (P41212 whole entry): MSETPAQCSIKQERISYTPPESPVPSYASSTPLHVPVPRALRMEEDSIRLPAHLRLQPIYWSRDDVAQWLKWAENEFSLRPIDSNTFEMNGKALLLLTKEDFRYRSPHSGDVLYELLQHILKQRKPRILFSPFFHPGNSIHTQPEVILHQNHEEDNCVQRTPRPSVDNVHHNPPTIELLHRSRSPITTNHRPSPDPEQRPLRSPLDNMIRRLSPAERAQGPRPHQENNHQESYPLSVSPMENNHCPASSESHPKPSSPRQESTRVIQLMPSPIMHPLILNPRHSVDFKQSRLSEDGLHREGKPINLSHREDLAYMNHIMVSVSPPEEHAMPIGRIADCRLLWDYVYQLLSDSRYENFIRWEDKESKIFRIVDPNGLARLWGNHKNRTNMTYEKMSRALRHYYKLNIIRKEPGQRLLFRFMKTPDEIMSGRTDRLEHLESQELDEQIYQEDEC
In short: as §1

Question: CTCAAG was tested. Which binding signal (FEV) did it give?
Answer: 1.16 fold enrichment (6-mer frequency, TF over GST control)

Question: What about the binding signal (ETV5) of the same sequence?
Answer: 1.14 fold enrichment (6-mer frequency, TF over GST control)

Question: And the binding signal (HSF1)?
Answer: 1.19 fold enrichment (6-mer frequency, TF over GST control)

Question: And the binding signal (SPIC)?
Answer: 1.1 fold enrichment (6-mer frequency, TF over GST control)

Question: And the binding signal (ELF4)?
Answer: 1.19 fold enrichment (6-mer frequency, TF over GST control)

Question: What about the binding signal (ELK4) of the same sequence?
Answer: 1.09 fold enrichment (6-mer frequency, TF over GST control)

Question: What about the binding signal (ETV2) of the same sequence?
Answer: 1.11 fold enrichment (6-mer frequency, TF over GST control)

Question: What about the binding signal (ELF3) of the same sequence?
Answer: 1.22 fold enrichment (6-mer frequency, TF over GST control)

Question: And the binding signal (CRX)?
Answer: 1.2 fold enrichment (6-mer frequency, TF over GST control)

Question: And the binding signal (ETV1)?
Answer: 1.21 fold enrichment (6-mer frequency, TF over GST control)

Question: And the binding signal (ERF)?
Answer: 1.27 fold enrichment (6-mer frequency, TF over GST control)

Question: What about the binding signal (ETV3L) of the same sequence?
Answer: 1.1 fold enrichment (6-mer frequency, TF over GST control)

Question: And the binding signal (ETS2)?
Answer: 1.22 fold enrichment (6-mer frequency, TF over GST control)

Question: And the binding signal (SPDEF)?
Answer: 1.14 fold enrichment (6-mer frequency, TF over GST control)

Question: And the binding signal (ETV7)?
Answer: 1.24 fold enrichment (6-mer frequency, TF over GST control)

Question: And the binding signal (ELF5)?
Answer: 1.1 fold enrichment (6-mer frequency, TF over GST control)

Question: And the binding signal (ETV3)?
Answer: 1.24 fold enrichment (6-mer frequency, TF over GST control)

Question: And the binding signal (ETV6)?
Answer: 1.22 fold enrichment (6-mer frequency, TF over GST control)
